This is part of a sample that, as a whole, favours compounds with a hit. Of some 83,000 tested, about 20% had one in any assay.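 Each cell line was grown in a 96-well plate and treated with one concentration of compound for 48 hours. Values below 10 were considered active.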 Active and inactive are the calls of the source.
Experiments:
Assay in all cases: NCI-60 one-dose screen, 48 h (100 = growth as untreated, 0 = no growth, -100 = all killed)
Conditions in all cases: 10 µM unless noted
SK-MEL-2 melanoma = tested on: SK-MEL-2 melanoma
EKVX NSCLC = tested on: EKVX NSCLC
SN12C renal = tested on: SN12C renal
UO-31 renal = tested on: UO-31 renal
TK-10 renal = tested on: TK-10 renal
ACHN renal = tested on: ACHN renal
CAKI-1 renal = tested on: CAKI-1 renal
A498 renal = tested on: A498 renal
CCRF-CEM leukemia = tested on: CCRF-CEM leukemia
MOLT-4 leukemia = tested on: MOLT-4 leukemia
SR leukemia = tested on: SR leukemia
RPMI-8226 leukemia = tested on: RPMI-8226 leukemia
OVCAR-8 ovarian = tested on: OVCAR-8 ovarian
OVCAR-5 ovarian = tested on: OVCAR-5 ovarian
OVCAR-4 ovarian = tested on: OVCAR-4 ovarian
IGROV1 ovarian = tested on: IGROV1 ovarian
OVCAR-3 ovarian = tested on: OVCAR-3 ovarian
HS 578T breast = tested on: HS 578T breast
NCI/ADR-RES ovarian = tested on: NCI/ADR-RES ovarian
SK-OV-3 ovarian = tested on: SK-OV-3 ovarian

Measured: growth

N=C(N)c1ccc(-c2ccc(-c3cc(F)cc(F)c3)o2)nc1
inactive: SK-MEL-2 melanoma 106% | EKVX NSCLC 90.4% | SN12C renal 86.9% | UO-31 renal 69.8% | TK-10 renal 124% | ACHN renal 90% | CAKI-1 renal 78.5% | A498 renal 90.3% | MOLT-4 leukemia 73.8% | RPMI-8226 leukemia 60.5% | OVCAR-8 ovarian 97.5% | OVCAR-5 ovarian 88.9% | OVCAR-4 ovarian 96.2% | IGROV1 ovarian 88.6% | OVCAR-3 ovarian 95.6% | HS 578T breast 87.8% | NCI/ADR-RES ovarian 94.6%
active: CCRF-CEM leukemia -35.6% | SR leukemia 7.21%

COC(c1ccccc1)(c1ccccc1)c1ccccc1
inactive: SK-MEL-2 melanoma 118% | EKVX NSCLC 85.3% | SN12C renal 97% | UO-31 renal 105% | TK-10 renal 123% | ACHN renal 101% | CAKI-1 renal 72.1% | A498 renal 104% | CCRF-CEM leukemia 131% | MOLT-4 leukemia 123% | SR leukemia 114% | RPMI-8226 leukemia 171% | OVCAR-8 ovarian 98.8% | OVCAR-5 ovarian 113% | OVCAR-4 ovarian 99.3% | SK-OV-3 ovarian 107% | OVCAR-3 ovarian 108% | HS 578T breast 103% | NCI/ADR-RES ovarian 108%

Cc1cc(C)n(Cc2cc(C(C)(C)C)cc(C(C)(C)C)c2)c(=O)c1C#N
inactive: SK-MEL-2 melanoma 107% | EKVX NSCLC 75.2% | SN12C renal 90% | UO-31 renal 80.5% | TK-10 renal 107% | ACHN renal 98.4% | CAKI-1 renal 104% | A498 renal 97% | CCRF-CEM leukemia 87.9% | MOLT-4 leukemia 76.6% | SR leukemia 84% | RPMI-8226 leukemia 93.7% | OVCAR-8 ovarian 93.4% | OVCAR-5 ovarian 83.8% | OVCAR-4 ovarian 90.4% | IGROV1 ovarian 96.8% | OVCAR-3 ovarian 106% | HS 578T breast 81.6% | NCI/ADR-RES ovarian 96.7%

Cn1c2c(Cl)c(Cl)ccc2c2c(C#N)c[nH]c(=O)c21
inactive: SK-MEL-2 melanoma 97.3% | EKVX NSCLC 98.9% | SN12C renal 95.9% | UO-31 renal 89.9% | TK-10 renal 119% | ACHN renal 93.4% | CAKI-1 renal 71.1% | A498 renal 89.5% | CCRF-CEM leukemia 39.2% | MOLT-4 leukemia 95.7% | SR leukemia 112% | RPMI-8226 leukemia 65.2% | OVCAR-8 ovarian 91.2% | OVCAR-5 ovarian 123% | OVCAR-4 ovarian 99.5% | IGROV1 ovarian 89.5% | OVCAR-3 ovarian 110% | HS 578T breast 84.5% | NCI/ADR-RES ovarian 103%

COC(=O)[C@]12CC[C@@H](C)[C@H](C)[C@@H]1C1=CC[C@@H]3[C@@]4(C)C(c5ncon5)=C[C@@](C)(CO)C4=CC[C@@]3(C)[C@]1(C)CC2
inactive: CAKI-1 renal 20.6% | HS 578T breast 12.5%
active: SK-MEL-2 melanoma -51% | EKVX NSCLC -76.5% | SN12C renal -14.4% | UO-31 renal -93.5% | TK-10 renal 1.76% | ACHN renal -89.4% | A498 renal -36.4% | CCRF-CEM leukemia -52.5% | MOLT-4 leukemia -42.8% | SR leukemia -15.5% | RPMI-8226 leukemia -32.4% | OVCAR-8 ovarian -6.22% | OVCAR-5 ovarian -56.2% | OVCAR-4 ovarian 5.83% | IGROV1 ovarian -10.8% | OVCAR-3 ovarian -86.8% | NCI/ADR-RES ovarian 6.21%

Cc1ccc2c(c1)c1nc3cc(C)c(C)cc3nc1n2CCN(C)C
active: UO-31 renal -10.4% | ACHN renal -0.699% | CAKI-1 renal 2.44% | MOLT-4 leukemia 8.57% | SR leukemia 6.5% | RPMI-8226 leukemia 1.96% | IGROV1 ovarian 6.96%
inactive: SK-MEL-2 melanoma 35.8% | EKVX NSCLC 19.7% | SN12C renal 13.5% | TK-10 renal 27.7% | A498 renal 35.7% | CCRF-CEM leukemia 26.4% | OVCAR-8 ovarian 18.4% | OVCAR-5 ovarian 20.5% | OVCAR-4 ovarian 33.1% | SK-OV-3 ovarian 30.9% | OVCAR-3 ovarian 29.7% | HS 578T breast 50.1% | NCI/ADR-RES ovarian 12.8%

O=C(/C=C/c1cccc2ccccc12)Nc1ncc(Cc2ccccc2)s1
inactive: SK-MEL-2 melanoma 43.4% | EKVX NSCLC 20.3% | SN12C renal 32.1% | UO-31 renal 32.2% | TK-10 renal 31.7% | ACHN renal 20.8% | CAKI-1 renal 22.5% | CCRF-CEM leukemia 10.4% | MOLT-4 leukemia 18% | SR leukemia 13.1% | OVCAR-8 ovarian 29% | OVCAR-5 ovarian 22.7% | IGROV1 ovarian 15.8% | HS 578T breast 12.7%
active: A498 renal -10.8% | RPMI-8226 leukemia 8.58% | OVCAR-4 ovarian 6.74% | OVCAR-3 ovarian -17.8% | NCI/ADR-RES ovarian -8.05%

C=COCCCCCCCCCCCCCCCCCC
inactive: SK-MEL-2 melanoma 111% | EKVX NSCLC 118% | SN12C renal 88.4% | UO-31 renal 124% | TK-10 renal 101% | ACHN renal 108% | CAKI-1 renal 99.7% | A498 renal 92.7% | CCRF-CEM leukemia 91.5% | MOLT-4 leukemia 96.3% | SR leukemia 94.6% | RPMI-8226 leukemia 115% | OVCAR-8 ovarian 96.5% | OVCAR-5 ovarian 106% | OVCAR-4 ovarian 109% | SK-OV-3 ovarian 103% | OVCAR-3 ovarian 92.6% | HS 578T breast 89.3% | NCI/ADR-RES ovarian 98.9%

CCN1CCN(C(=O)[C@]23CCC(C)(C)C[C@H]2C2=CC[C@@H]4[C@@]5(C)CC/C(=N/O)C(C)(C)[C@@H]5CC[C@@]4(C)[C@]2(C)CC3)CC1
active: SR leukemia 0.702% | OVCAR-4 ovarian -20.5%
inactive: SK-MEL-2 melanoma 95.6% | EKVX NSCLC 58.4% | SN12C renal 16.2% | UO-31 renal 37% | TK-10 renal 136% | ACHN renal 28.4% | CAKI-1 renal 54.3% | A498 renal 85.2% | CCRF-CEM leukemia 38.3% | MOLT-4 leukemia 31% | RPMI-8226 leukemia 16.6% | OVCAR-8 ovarian 56.9% | OVCAR-5 ovarian 78.1% | SK-OV-3 ovarian 105% | IGROV1 ovarian 68% | OVCAR-3 ovarian 53.5% | HS 578T breast 84.2% | NCI/ADR-RES ovarian 60.1%

COc1ccc(-c2nc(SCC(=O)Nc3ccc(C(C)=O)cc3)[nH]c(=O)c2C#N)cc1
inactive: SK-MEL-2 melanoma 104% | EKVX NSCLC 102% | SN12C renal 94.5% | UO-31 renal 105% | TK-10 renal 98.4% | ACHN renal 101% | CAKI-1 renal 96.2% | A498 renal 98.1% | CCRF-CEM leukemia 109% | MOLT-4 leukemia 103% | SR leukemia 97.5% | RPMI-8226 leukemia 114% | OVCAR-8 ovarian 91% | OVCAR-5 ovarian 97.3% | OVCAR-4 ovarian 108% | SK-OV-3 ovarian 79.5% | IGROV1 ovarian 106% | OVCAR-3 ovarian 108% | HS 578T breast 115% | NCI/ADR-RES ovarian 108%

C#CCn1c2c(c3ccccc31)C[C@]1(C)[C@H]3CC[C@@H]4[C@@H]5C(=CCC[C@H]5C(=C)C)CC[C@@]4(C)[C@]3(C)CC[C@H]1C2(C)C
inactive: SK-MEL-2 melanoma 104% | EKVX NSCLC 99.2% | SN12C renal 95.6% | UO-31 renal 77.1% | TK-10 renal 122% | ACHN renal 99.2% | CAKI-1 renal 80.1% | A498 renal 111% | CCRF-CEM leukemia 114% | MOLT-4 leukemia 99.9% | SR leukemia 82.7% | RPMI-8226 leukemia 106% | OVCAR-8 ovarian 105% | OVCAR-5 ovarian 101% | OVCAR-4 ovarian 100% | SK-OV-3 ovarian 108% | OVCAR-3 ovarian 108% | HS 578T breast 93.8% | NCI/ADR-RES ovarian 106%

Nc1nc(Br)nc2c1ncn2C1CC(O)C(CO)O1 (stereo not drawn)
inactive: SK-MEL-2 melanoma 102% | EKVX NSCLC 71% | SN12C renal 52.1% | UO-31 renal 34.1% | TK-10 renal 71.2% | ACHN renal 29.8% | CAKI-1 renal 50.9% | A498 renal 89.4% | CCRF-CEM leukemia 27.4% | MOLT-4 leukemia 27.7% | SR leukemia 52.2% | RPMI-8226 leukemia 73.5% | OVCAR-8 ovarian 35.9% | OVCAR-5 ovarian 76.3% | OVCAR-4 ovarian 81.9% | SK-OV-3 ovarian 94.2% | OVCAR-3 ovarian 80.9% | HS 578T breast 91.7% | NCI/ADR-RES ovarian 22.3%

Cn1c(=O)c2c(ncn2CC(=O)Nc2ccc(S(N)(=O)=O)cc2)n(C)c1=O
inactive: SK-MEL-2 melanoma 104% | EKVX NSCLC 103% | SN12C renal 105% | UO-31 renal 88.8% | TK-10 renal 91.8% | ACHN renal 111% | CAKI-1 renal 93.8% | A498 renal 105% | CCRF-CEM leukemia 97.5% | MOLT-4 leukemia 103% | SR leukemia 105% | RPMI-8226 leukemia 99.9% | OVCAR-8 ovarian 105% | OVCAR-5 ovarian 105% | OVCAR-4 ovarian 108% | SK-OV-3 ovarian 87.8% | IGROV1 ovarian 112% | OVCAR-3 ovarian 106% | HS 578T breast 101% | NCI/ADR-RES ovarian 106%

CNC(=O)c1cc(Oc2ccc3nc(NC(=O)Nc4ccc(Cl)cc4)sc3c2)ccn1
inactive: SK-MEL-2 melanoma 81.1% | EKVX NSCLC 53.8% | SN12C renal 62.3% | UO-31 renal 62.5% | TK-10 renal 62.3% | ACHN renal 64.9% | CAKI-1 renal 94.7% | A498 renal 117% | CCRF-CEM leukemia 83.2% | MOLT-4 leukemia 85.4% | SR leukemia 42.7% | RPMI-8226 leukemia 81.7% | OVCAR-8 ovarian 57.2% | OVCAR-5 ovarian 92.3% | OVCAR-4 ovarian 13% | SK-OV-3 ovarian 82% | OVCAR-3 ovarian 48.8% | HS 578T breast 30.1% | NCI/ADR-RES ovarian 83.6%

COc1cccc(-c2nn(-c3ccccc3)cc2-c2ccnc(NCCCN)c2)c1
active: SR leukemia -10.5%
inactive: SK-MEL-2 melanoma 26.3% | EKVX NSCLC 66.7% | SN12C renal 50.9% | UO-31 renal 51.6% | TK-10 renal 72.2% | ACHN renal 82.7% | CAKI-1 renal 83.5% | A498 renal 42.3% | CCRF-CEM leukemia 29.3% | MOLT-4 leukemia 22.9% | RPMI-8226 leukemia 44% | OVCAR-8 ovarian 62% | OVCAR-5 ovarian 95.8% | OVCAR-4 ovarian 63.8% | SK-OV-3 ovarian 70.9% | OVCAR-3 ovarian 29.2% | HS 578T breast 43.6% | NCI/ADR-RES ovarian 25%

C=CC(=O)N[C@H](Cc1ccc(-c2cc(Cl)cc(Cl)c2)cc1)[C@H](O)[C@@H](O)C(=O)O
inactive: SK-MEL-2 melanoma 90% | EKVX NSCLC 90% | SN12C renal 98.5% | UO-31 renal 86.8% | TK-10 renal 81.7% | ACHN renal 101% | CAKI-1 renal 84% | A498 renal 80.6% | CCRF-CEM leukemia 80.2% | MOLT-4 leukemia 102% | SR leukemia 81.6% | RPMI-8226 leukemia 82.7% | OVCAR-8 ovarian 90.9% | OVCAR-5 ovarian 96% | OVCAR-4 ovarian 96.9% | SK-OV-3 ovarian 78.6% | OVCAR-3 ovarian 101% | HS 578T breast 95.5% | NCI/ADR-RES ovarian 101%

Reference: PubChem BioAssay (NCI)
